Measured values: ChEMBL document CHEMBL4513146, “CO-ADD screening of Karazin Kharkiv National University (Ukraine) compounds”
Measured potencies and affinities stand elsewhere.

The compounds below were run on Klebsiella pneumoniae. Conditions: Concentration 32 ug.mL-1;; ASSAY_TEST Inhibition of Bacterial Growth; detection method Absorption (OD600); MEDIA CAMHB; plate type 384well; NBS; CORNING #3640; time 18 hr.
With `Cc1ccc(NC(=O)Cn2nc3c(Oc4ccccc4C)nccn3c2=O)cc1F` the Inhibition was 11.18%.
For `COc1ccc(NC(=O)Cn2nc3c(Sc4ccccc4)nccn3c2=O)c(OC)c1`, the Inhibition was 2.54%.
`Cc1cccc(NC(=O)Cn2nc3ccc(-c4ccc(C)c(C)c4)nn3c2=O)c1` showed an Inhibition of -0.51%.
In the case of `CCOC(=O)c1ccc(NC(=O)Cn2nc3ccc(Sc4ccccc4)nn3c2=O)cc1`, the Inhibition was 5.75%.
`NC(=O)CSc1nnc2c(=O)n(-c3ccccc3)ccn12` gave an Inhibition of 15.37%.
Work on `O=C(Cn1nc2c(=O)n(-c3ccc(Br)cc3)ccn2c1=O)Nc1ccc(F)cc1F` yielded an Inhibition of 7.12%.
`CSc1cccc(NC(=O)Cn2c(=O)c3nnc(C)n3c3ccccc32)c1` was tested, and the Inhibition was 4.53%.
For `Cc1cc(C)cc(Nc2nc(C)cc3nn(CC(=O)Nc4ccccc4)c(=O)n23)c1`, the Inhibition was 9.53%.
In the case of `COc1cccc(-n2ccn3c(SCC(=O)Nc4ccccc4Cl)nnc3c2=O)c1`, the Inhibition was 9.92%.
`Cc1ccc(-c2ccc3nn(Cc4nc(-c5ccc(Cl)cc5)no4)c(=O)n3n2)cc1C` gave an Inhibition of 7.1%.
`Cc1ccc(NC(=O)Cn2nc3c(SCc4ccc(Cl)cc4)nccn3c2=O)cc1F` gave an Inhibition of 7.4%.
For `COc1ccc(NC(=O)C(C)Sc2nnc3c(=O)n(-c4ccc(C)c(C)c4)ccn23)cc1` (stereo not given), the Inhibition was 12.32%.
`O=C(Cn1nc2c(N3CCSCC3)nc3ccccc3n2c1=O)Nc1ccc(Br)cc1` was tested, and the Inhibition was 7.3%.
Compound `COc1ccc(NC(=O)Cn2nc3c(Oc4ccccc4)nccn3c2=O)cc1OC` has an Inhibition of 4.37%.
With `CSc1cccc(NC(=O)Cn2nc3c(N4CCCC4)nccn3c2=O)c1` the Inhibition was 1.74%.
